From PubChem BioAssay AID1434 (Sanford-Burnham Center for Chemical Genomics, 2008)
The whole screen tested about 220,000 compounds, of which about 1,600 (0.73%) were called active. The sample holds actives, similar compounds and a random draw of the others, so the mix is not that of the screen.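 Rule for the calls: active = mean inhibition across duplicate retests at 20 µM reaching about 50% (limit read from the data); inactive = the rest, inconclusive results apart.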

Biological target: Runt-related transcription factor 1 (Homo sapiens) + Core-binding factor subunit beta (Homo sapiens) (UniProt Q01196+Q13951)
Sequence (Q01196 whole entry, looked up): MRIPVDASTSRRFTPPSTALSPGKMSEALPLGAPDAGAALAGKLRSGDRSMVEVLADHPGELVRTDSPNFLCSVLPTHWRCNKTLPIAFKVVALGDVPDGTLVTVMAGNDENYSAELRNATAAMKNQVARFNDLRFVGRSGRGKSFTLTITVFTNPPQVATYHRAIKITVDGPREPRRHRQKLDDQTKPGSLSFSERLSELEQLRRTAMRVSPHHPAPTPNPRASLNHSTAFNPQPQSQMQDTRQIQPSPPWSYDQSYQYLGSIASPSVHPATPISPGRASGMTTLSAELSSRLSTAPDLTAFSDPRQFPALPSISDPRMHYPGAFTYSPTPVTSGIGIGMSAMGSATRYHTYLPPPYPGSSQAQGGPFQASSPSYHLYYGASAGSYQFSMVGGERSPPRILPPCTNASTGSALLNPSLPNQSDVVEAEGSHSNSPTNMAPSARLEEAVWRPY
Sequence (Q13951 whole entry, looked up): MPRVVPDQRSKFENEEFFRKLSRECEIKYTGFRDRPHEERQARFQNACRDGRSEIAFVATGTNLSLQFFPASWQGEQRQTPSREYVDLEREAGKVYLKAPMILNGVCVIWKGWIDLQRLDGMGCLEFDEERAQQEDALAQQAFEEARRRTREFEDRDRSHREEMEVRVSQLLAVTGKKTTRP
Experiment: inhibitors of RUNX1 Runt–CBFb-SMMHC binding, primary screen, biochemical, FRET, Cerulean-Runt, Venus-CBFb-SMMHC, uHTS (AID 1434);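 note: 0% = DMSO wells and 100% = wells with excess untagged CBFb-SMMHC; inhibitors lower the FRET ratio by blocking Runt binding to CBFb-SMMHC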
Details: Cerulean-Runt/Venus-CBFb-SMMHC FRET ratio 530/480, 1 h, at 20 µM, stronger effect = higher value

SMILES: CCOC(=O)c1c(N)n(CCN2CCOCC2)c2nc3ccccc3nc12
- inhibition: 69.9% (active)
- inhibition (retest duplicate average): 73.1%

SMILES: CC1(C)C(c2ccccc2)=NC(c2cccnc2)=[N+]1[O-]
- inhibition: -6.5% (inactive)

SMILES: CCOC(=O)c1c(N)n(Cc2ccccc2)c2nc3ccccc3nc12
- inhibition: 97.2% (active)
- inhibition (retest duplicate average): 128%

SMILES: CC/C(=N\NC(=O)c1ccccc1O)c1c(O)n(Cc2ccccc2)c(=O)[nH]c1=O
- inhibition: -0.6% (inactive)

SMILES: C/C=C/CC1(CC)C(=O)NC(=S)NC1=O
- inhibition: -3.2% (inactive)

SMILES: O=C(OCCN1CCOCC1)C1(c2ccccc2)CCCC1
- inhibition: -5.6% (inactive)

SMILES: COc1cc(Cn2c(N)c(C(=O)NCc3ccco3)c3nc4ccccc4nc32)cc(OC)c1OC
- inhibition: 34.2% (inactive)

SMILES: CCOC(=O)C1(CCc2ccccc2)CCN(Cc2ccco2)CC1
- inhibition: -5.4% (inactive)

SMILES: COc1cc(OC)cc(C2(C#N)CCN(C)CC2)c1
- inhibition: -1.4% (inactive)

SMILES: CCOc1cccc(=NC2CCCCC2)c2c(C)[nH]c(C)c12
- inhibition: -11% (inactive)
